Source: PubChem BioAssay
NPR1 antag: Natriuretic polypeptide receptor (hNpr1) antagonism - Primary qHTS; actives 1.6% (n = 76,000); Atrial natriuretic peptide receptor 1 (Homo sapiens), P16066; HEK293 hNpr1 GloSensor cGMP, ANP-stimulated luminescence; AID 1347048, 2019; Potency, µM (titrated, usually from 46.3 µM), inactives show at the highest dose activity change, negative = inhibition, actives largely listed as inhibitors; calls by dose curve; note: % is set by controls: 0 for no effect and ±100 for the full control effect; nearly all actives have a fitted effect of over 60% in size
Target sequence (P16066 whole entry, looked up): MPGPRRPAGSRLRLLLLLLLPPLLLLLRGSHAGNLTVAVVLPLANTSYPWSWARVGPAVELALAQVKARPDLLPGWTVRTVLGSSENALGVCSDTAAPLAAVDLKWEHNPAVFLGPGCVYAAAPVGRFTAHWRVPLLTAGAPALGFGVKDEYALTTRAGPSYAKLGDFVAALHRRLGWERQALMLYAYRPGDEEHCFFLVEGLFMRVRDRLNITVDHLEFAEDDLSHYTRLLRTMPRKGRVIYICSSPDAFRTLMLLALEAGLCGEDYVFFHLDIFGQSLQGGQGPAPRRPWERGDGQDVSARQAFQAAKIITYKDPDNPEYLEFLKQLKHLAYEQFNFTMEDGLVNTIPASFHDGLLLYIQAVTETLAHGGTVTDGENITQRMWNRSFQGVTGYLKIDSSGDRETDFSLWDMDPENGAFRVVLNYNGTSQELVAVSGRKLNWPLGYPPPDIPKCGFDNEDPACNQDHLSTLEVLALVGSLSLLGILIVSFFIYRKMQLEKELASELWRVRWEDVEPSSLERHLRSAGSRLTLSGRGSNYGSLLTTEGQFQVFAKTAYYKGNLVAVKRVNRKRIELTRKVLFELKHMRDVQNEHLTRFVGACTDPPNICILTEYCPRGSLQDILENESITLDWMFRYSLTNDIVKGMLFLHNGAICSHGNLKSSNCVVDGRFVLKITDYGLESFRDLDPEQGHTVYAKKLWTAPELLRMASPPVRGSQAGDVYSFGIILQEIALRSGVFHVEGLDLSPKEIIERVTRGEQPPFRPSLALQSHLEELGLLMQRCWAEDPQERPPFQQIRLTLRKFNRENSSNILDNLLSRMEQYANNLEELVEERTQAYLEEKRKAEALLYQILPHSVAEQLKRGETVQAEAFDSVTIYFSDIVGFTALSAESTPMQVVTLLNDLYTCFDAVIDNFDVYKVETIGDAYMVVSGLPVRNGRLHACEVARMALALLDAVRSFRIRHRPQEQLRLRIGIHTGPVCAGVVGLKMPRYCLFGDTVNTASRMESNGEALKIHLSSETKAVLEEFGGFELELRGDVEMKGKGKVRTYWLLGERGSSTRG
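HEK293 cells stably expressing human Npr1 and cGMP GloSensor pGS-40F, loaded 2 h with 2% GloSensor reagent, given compound 30 min at room temperature. Luminescence read before and 20 min after 0.1 nM hNppA.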
FLuc inh: Firefly luciferase inhibition profiling of diverse chemical library using quantitative high-throughput screening | Luciferin 4-monooxygenase (Photinus pyralis), P08659 | purified P. pyralis luciferase, luminescence, biochemical | Potency, µM (series often up to 115 µM), hits mostly inhibitors | actives 2.5% (n = 76,000); note: % is set by controls: 0 for no effect and ±100 for the full control effect; nearly all actives have a fitted effect of over 65% in size
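Biochemical qHTS: compound (6-point titration) added to 10uM D-luciferin plus 10uM ATP in Tris acetate pH 7.5 buffer with Mg, Tween-20 and BSA, then purified enzyme at 10nM; light output imaged.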
NIH3T3 tox: Cytotoxic Profiling in NIH 3T3 Cell Line of Diverse Libraries Using Quantitative High-Throughput Screening | actives 4.3% (n = 94,000) | NIH 3T3 viability, CellTiter-Glo ATP luminescence, 48-72 h | Potency, µM (top dose mostly 96.7 µM), inactives show at the top dose activity change, negative = cytotoxicity, hits mostly inhibitors | AID 1345082, 2018; note: % is set by controls: 0 for no effect and ±100 for the full control effect; nearly all actives have a fitted effect of over 55% in size
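Cytotoxicity is measured as loss of cellular ATP: NIH 3T3 cells (400/well) are exposed to compound for 48 or 72 hr at 37 °C, then CellTiter-Glo luminescence is imaged after 10 min at room temperature.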
HEK293 tox: Cytotoxic Profiling in HEK 293 Cell Line of Diverse Libraries Using Quantitative High-Throughput Screening; HEK 293 viability, ATP luminescence (CellTiter-Glo), 48-72 h; Potency, µM (series often up to 115 µM), for inactives: at the top dose activity change, negative = cytotoxicity, usual class: inhibitors; actives 6.6% (n = 94,000); note: % is set by controls: 0 for no effect and ±100 for the full control effect; nearly all actives have a fitted effect of over 60% in size
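Read-out: CellTiter-Glo ATP luminescence. Cells: HEK 293, 250 cells/well. Exposure: 48 or 72 hr, 37 degree Celsius.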
Npr1 antag conf: Natriuretic polypeptide receptor (hNpr1) antagonism - Confirmation | shares compounds with NPR1 antag | HEK293 hNpr1 cGMP GloSensor luminescence, ANP-stimulated | Potency, µM (highest dose often 57.6 µM), for the others: top-dose activity change, negative = inhibition, most hits filed as inhibitors | actives 76% (n = 1,400); calls by dose curve; note: nearly all actives have a fitted effect of over 70% in size
Npr2 selectivity: Natriuretic polypeptide receptor (hNpr2) antagonism - Subtype selectivity assay. shares compounds with NPR1 antag. HEK293 hNpr2 GloSensor cGMP luminescence, CNP-stimulated. Potency, µM (top dose mostly 57.6 µM), inactives show at the top dose activity change, negative = inhibition, hits mostly inhibitors. actives 67% (n = 1,400). AID 1347046, 2019; calls by dose curve; note: nearly all actives have a fitted effect of over 70% in size
FLuc inh counter: Natriuretic polypeptide receptor (hNpr1) antagonism - Confirmation firefly luciferase (FLuc) inhibition counterscreen; actives 0.7% (n = 1,400); shares compounds with NPR1 antag; Potency, µM (titrated, usually from 57.6 µM), for inactives: at the top dose activity change, negative = inhibition, usual class: inhibitors; purified FLuc enzyme, luminescence, Km substrate; AID 1347047, 2019; note: series mostly up to about 58 µM; 0% is about no effect
GloSensor cGMP: Natriuretic polypeptide receptor (hNpr1) antagonism - Counterscreen GloSensor control cell line; shares compounds with NPR1 antag; HEK293 GloSensor cGMP, SNP-stimulated, luminescence; Potency, µM (doses to about 57.6 µM), without a hit: at the top dose activity change, negative = inhibition, usual class: inhibitors; actives 69% (n = 1,400); calls by dose curve; note: % is set by controls: 0 for no effect and ±100 for the full control effect; nearly all actives have a fitted effect of over 70% in size
Starred values were filed as active, the others as inactive; ! = not confirmed by another sample; [ ] = remark or other dose. An excerpt weighted towards active compounds, which were near 11% of everything screened. Unless noted, calls come from the whole dose curve; as a rule, active = well fitted curve in the direction sought with a large enough effect; inconclusive = small, poorly fitted or top-dose-only effect, or another doubt; inactive = no such curve, though single readings can be large; an effect the other way counts as inactive or inconclusive. Potency is the fitted concentration of half-maximal effect.

What do the screens show for `COCCOc1cc(C)c2c(c1C)C[C@H]([C@H](C)C(=O)NC1CCCC1)CC2`?
NPR1 antag: -0.5%[70.6 µM]; FLuc inh: inactive; NIH3T3 tox: inconclusive; HEK293 tox: inconclusive

Results for CN1CC(=O)N(C2CCNC2)Cc2c1ncnc2N1CC[C@H](N(C)C)C1 (some centres undefined) ?
NIH3T3 tox: inactive; HEK293 tox: inactive; Npr1 antag conf: 5.7%; Npr2 selectivity: -1.1%; FLuc inh counter: -0.3%; GloSensor cGMP: 2.4%

How did COc1ccc(-c2cc(C[C@@H]3C[C@H](NCc4ccncc4)C3(C)C)no2)cc1 do in these assays?
NPR1 antag: 22.4µM*; FLuc inh: inactive; NIH3T3 tox: inconclusive; HEK293 tox: inconclusive; Npr1 antag conf: 19.8µM*; Npr2 selectivity: 28µM*; FLuc inh counter: -1.7%[86.2 µM]; GloSensor cGMP: 19.8µM*

How did CCOc1ccc(C(=O)NC2CCN(c3cnn(CC)c(=O)c3)CC2)cc1 do in these assays?
NPR1 antag: -10.6%; FLuc inh: inactive; NIH3T3 tox: 28.2µM*; HEK293 tox: -5.5%; Npr1 antag conf: -6.7%; Npr2 selectivity: -21.6%; FLuc inh counter: 1.0%; GloSensor cGMP: inconclusive

How did O=c1[nH]c(C2CCN(Cc3ccc(-c4cccnc4)cc3)CC2)nc2ccc(F)cc12 do in these assays?
NPR1 antag: inconclusive; FLuc inh: inactive; NIH3T3 tox: 5.62µM*!; HEK293 tox: inconclusive; Npr1 antag conf: 19.3µM*; Npr2 selectivity: 19.3µM*; FLuc inh counter: -0.4%; GloSensor cGMP: 17.2µM*

How did O=C(NC[C@H]1Cn2c(-c3ccc(F)cc3)cnc2CO1)c1cccnc1 do in these assays?
NPR1 antag: -2.6%[70.6 µM]; FLuc inh: inconclusive; NIH3T3 tox: -29.5%[138 µM]; HEK293 tox: -18.9%[172 µM]

What do the screens show for `Cc1ccccc1SC1CCN(c2cc(C3CC(O)C3)ncn2)CC1` (centres undefined)?
NPR1 antag: 2.82µM*; FLuc inh: inactive; NIH3T3 tox: inconclusive; HEK293 tox: inconclusive; Npr1 antag conf: 4.85µM*; Npr2 selectivity: 6.11µM*; FLuc inh counter: 0.6%; GloSensor cGMP: 3.85µM*

What do the screens show for `COc1cccc(N2CCN(c3nc(C(=O)NCc4cccc(C)c4)cs3)CC2)c1`?
NPR1 antag: 12.6µM*; FLuc inh: inactive; NIH3T3 tox: inconclusive; HEK293 tox: inconclusive; Npr1 antag conf: 12.2µM*; Npr2 selectivity: 10.9µM*; FLuc inh counter: -3.0%; GloSensor cGMP: 12.2µM*

How did Cc1nn2c(c1-c1ccccc1Oc1ccccc1)N(Cc1ccc(C(=O)O)s1)CCC2 do in these assays?
NPR1 antag: inconclusive; FLuc inh: inactive; NIH3T3 tox: 31.6µM*; HEK293 tox: 31.6µM*; Npr1 antag conf: inconclusive; Npr2 selectivity: inconclusive; FLuc inh counter: 1.0%; GloSensor cGMP: inconclusive

Results for OCC1(CN2CCCC2)CCN(Cc2c(Cl)cccc2Cl)CC1 ?
NPR1 antag: 2.1%; FLuc inh: inactive; NIH3T3 tox: inconclusive; HEK293 tox: inconclusive

Results for Cc1cn2nnc(C(=O)NCc3ccc(C(C)C)cc3)c2c(=O)[nH]1 ?
NPR1 antag: inconclusive; FLuc inh: inactive; NIH3T3 tox: inconclusive; HEK293 tox: inconclusive; Npr1 antag conf: 27.3µM*; Npr2 selectivity: inconclusive; FLuc inh counter: -0.2%; GloSensor cGMP: 24.3µM*

Results for O=C(CCc1nc2ccccc2s1)N1CCCC(c2nc(C3CCOCC3)no2)C1 (centres undefined) ?
NPR1 antag: -14.3%; FLuc inh: inactive; NIH3T3 tox: -26.3%; HEK293 tox: inconclusive; Npr1 antag conf: -10.3%; Npr2 selectivity: 1.6%; FLuc inh counter: -7.2%; GloSensor cGMP: -4.1%

Results for N#Cc1ccccc1CN1CCCC(C(=O)NCc2ccccc2)CCNC(=O)CC1 (centres undefined) ?
NPR1 antag: 3.98µM*; FLuc inh: inactive; NIH3T3 tox: -11.4%; HEK293 tox: inactive; Npr1 antag conf: 13.7µM*; Npr2 selectivity: 6.11µM*; FLuc inh counter: 3.0%; GloSensor cGMP: 15.3%

Results for Cc1ccc(C(=O)N2CCC3(CC2)c2[nH]c4ccccc4c2CCN3C)cn1 ?
NPR1 antag: 2.4%; FLuc inh: inactive; NIH3T3 tox: -25.5%; HEK293 tox: -29.9%

Results for Clc1cccc(CN2CC[C@H](c3nc4ccccc4[nH]3)C2)c1 ?
NPR1 antag: 25.1µM*; FLuc inh: inactive; NIH3T3 tox: inconclusive; HEK293 tox: 20µM*; Npr1 antag conf: 39.6µM*; Npr2 selectivity: inconclusive; FLuc inh counter: -1.8%[86.2 µM]; GloSensor cGMP: inconclusive

How did COc1cccc(-c2ccc(CN3CCCC(c4nc5ccc(C)cc5c(=O)[nH]4)C3)cc2)c1 (centres undefined) do in these assays?
NPR1 antag: 11.2µM*; FLuc inh: inactive; NIH3T3 tox: 28.2µM*!; HEK293 tox: 25.1µM*; Npr1 antag conf: 17.2µM*; Npr2 selectivity: 21.7µM*; FLuc inh counter: -3.4%; GloSensor cGMP: 17.2µM*

What do the screens show for `Cc1nn(CCC#N)c(C)c1[C@@H]1C=C[C@@H](NC(=O)NCc2ccccc2)C1`?
NPR1 antag: 1.0%[70.6 µM]; FLuc inh: inactive; NIH3T3 tox: -26.8%[174 µM]; HEK293 tox: -7.4%[172 µM]

How did CC1=NS(=O)(=O)N(Cc2ccccc2)C=C1C(=O)OCc1noc(-c2ccc(C)c(C)c2)n1 do in these assays?
NPR1 antag: 11.2µM*; FLuc inh: inactive; NIH3T3 tox: inconclusive; HEK293 tox: inconclusive; Npr1 antag conf: 17.2µM*; Npr2 selectivity: inconclusive; FLuc inh counter: -1.9%; GloSensor cGMP: 15.3µM*

What do the screens show for `NC(=O)c1noc(CN2CCOc3c(O)cc(-c4csc5ccccc45)cc3C2)n1`?
NPR1 antag: -15.1%; FLuc inh: inactive; NIH3T3 tox: inconclusive; HEK293 tox: inconclusive
